{"source": "the supplement of paper PMC3545927", "sequences": {"B1": {"name": "HC922 (peptide)", "chain": "CAAGCAWYELAGNASASA"}, "B2": {"name": "HC1794 (peptide)", "chain": "CAKEMEECSQAGNASASA"}, "B3": {"name": "HC2405 (peptide)", "chain": "CAEVPCHRPLAGNASASA"}, "B4": {"name": "FS-2485 (peptide)", "chain": "CAREQRDVERAGNASASA"}, "B5": {"name": "FS-3245 (peptide)", "chain": "CAREQRSNGLAGNASASA"}, "B6": {"name": "FS-2658 (peptide)", "chain": "CAREQRDICEAGNASASA"}, "B7": {"name": "HC221 (peptide)", "chain": "CAKVIDTLTCAGNASASA"}, "B8": {"name": "FS-681 (peptide)", "chain": "CAKVIRHKRQAGNASASA"}, "B9": {"name": "HC1396 (peptide)", "chain": "CAKVTFDRLQAGNASASA"}, "B10": {"name": "FS-303 (peptide)", "chain": "CASVERIKRQAGNASASA"}, "B11": {"name": "FS-961 (peptide)", "chain": "CASIERVKRQAGNASASA"}, "B12": {"name": "HC1991 (peptide)", "chain": "CADVCCSMSYAGNASASA"}, "B13": {"name": "HC1871 (peptide)", "chain": "CATTDCSGSWAGNASASA"}, "B14": {"name": "HC1968 (peptide)", "chain": "CAEWTTPCSGAGNASASA"}, "B15": {"name": "HC83 (peptide)", "chain": "CAVVCVSMSYAGNASASA"}, "B16": {"name": "FS-3053 (peptide)", "chain": "CARRKRHDIAAGNASASA"}, "B17": {"name": "FS-2227 (peptide)", "chain": "CARRGRSGGAAGNASASA"}, "B18": {"name": "FS-2371 (peptide)", "chain": "CARRKRSAALAGNASASA"}, "B19": {"name": "FS-1779 (peptide)", "chain": "CARRKRSAGAAGNASASA"}, "B20": {"name": "FS-1994 (peptide)", "chain": "CARAQRSAGAAGNASASA"}, "B21": {"name": "FS-2189 (peptide)", "chain": "CARTKREAGAAGNASASA"}, "B22": {"name": "FS-2451 (peptide)", "chain": "CARRKRKGSDAGNASASA"}, "B23": {"name": "FS-1756 (peptide)", "chain": "CARNHRDAGAAGNASASA"}, "B24": {"name": "HC2543 (peptide)", "chain": "CASTPCSAALAGNASASA"}, "B25": {"name": "FS-1729 (peptide)", "chain": "CARKNRPAGAAGNASASA"}, "B26": {"name": "HC1710 (peptide)", "chain": "CAMEVCSQHLAGNASASA"}, "B27": {"name": "HC21 (peptide)", "chain": "CAMEECAQHLAGNASASA"}, "B28": {"name": "HC969 (peptide)", "chain": "CATLHGPTPLAGNASASA"}}, "biological_target": "furin, P09958", "sequence (P09958 whole entry, the tested form may be a part)": "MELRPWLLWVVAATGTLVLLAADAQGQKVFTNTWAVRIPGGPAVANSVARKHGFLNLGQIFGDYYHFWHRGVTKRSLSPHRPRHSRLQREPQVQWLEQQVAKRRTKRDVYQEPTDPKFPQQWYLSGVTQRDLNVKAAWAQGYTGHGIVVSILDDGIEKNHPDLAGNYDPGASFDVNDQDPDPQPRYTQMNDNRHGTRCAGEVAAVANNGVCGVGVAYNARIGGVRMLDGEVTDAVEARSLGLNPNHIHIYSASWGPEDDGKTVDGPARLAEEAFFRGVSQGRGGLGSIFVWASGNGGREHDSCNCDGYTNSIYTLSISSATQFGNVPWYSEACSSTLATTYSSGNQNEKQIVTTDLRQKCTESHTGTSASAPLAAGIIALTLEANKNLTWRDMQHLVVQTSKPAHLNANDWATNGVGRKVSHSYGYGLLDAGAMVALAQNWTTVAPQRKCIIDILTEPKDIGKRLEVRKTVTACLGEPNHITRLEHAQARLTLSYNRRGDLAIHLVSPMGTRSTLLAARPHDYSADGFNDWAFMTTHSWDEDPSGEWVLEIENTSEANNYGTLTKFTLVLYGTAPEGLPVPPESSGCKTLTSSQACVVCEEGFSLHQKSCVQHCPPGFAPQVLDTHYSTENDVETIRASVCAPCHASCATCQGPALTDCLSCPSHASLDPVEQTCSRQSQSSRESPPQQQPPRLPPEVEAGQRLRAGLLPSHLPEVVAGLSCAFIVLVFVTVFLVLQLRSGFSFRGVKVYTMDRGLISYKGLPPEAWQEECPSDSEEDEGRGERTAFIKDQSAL", "experiment": "furin cleavage Z-score vs untreated control; higher = more cleavage, active = 3.5 or more, inactive = 1 or less, 8 variable residues between constant flanks", "procedure": "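Multiplexed peptide-cDNA fusion cleavage assay. 8-mer variable peptides flanked by constant Cys-Ala (N-term) and Ala-Gly-Asn-Ala-Ser-Ala-Ser-Ala (C-term) and conjugated to a cDNA oligonucleotide were bead-immobilised via the N-terminus. They were treated with purified furin at a 1:10 enzyme:substrate ratio in 50 mM HEPES pH 7.5, 1 mM CaCl2, 100 mM NaCl for 7.5, 15 or 30 min. Released cDNA was counted by next-generation sequencing, and log counts versus no-furin controls were lowess-adjusted and converted to robust Z-scores.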", "note": "Some of the results follow. The true hit rate is not given."}
{"sequence": "B1", "values": [{"measurement": "furin cleavage Z-score", "setting": "7.5 min", "result": "-0.796 (inactive)"}, {"measurement": "furin cleavage Z-score", "setting": "15 min", "result": "-1.42 (inactive)"}, {"measurement": "furin cleavage Z-score", "setting": "30 min", "result": "-1.58 (inactive)"}]}
{"sequence": "B2", "values": [{"measurement": "furin cleavage Z-score", "setting": "7.5 min", "result": "0.752 (inactive)"}, {"measurement": "furin cleavage Z-score", "setting": "15 min", "result": "0.717 (inactive)"}, {"measurement": "furin cleavage Z-score", "setting": "30 min", "result": "0.689 (inactive)"}]}
{"sequence": "B3", "values": [{"measurement": "furin cleavage Z-score", "setting": "7.5 min", "result": "0.138 (inactive)"}, {"measurement": "furin cleavage Z-score", "setting": "15 min", "result": "-0.494 (inactive)"}, {"measurement": "furin cleavage Z-score", "setting": "30 min", "result": "0.866 (inactive)"}]}
{"sequence": "B4", "values": [{"measurement": "furin cleavage Z-score", "setting": "7.5 min", "result": 1.98}, {"measurement": "furin cleavage Z-score", "setting": "15 min", "result": "3.86 (active)"}, {"measurement": "furin cleavage Z-score", "setting": "30 min", "result": 2.52}]}
{"sequence": "B5", "values": [{"measurement": "furin cleavage Z-score", "setting": "7.5 min", "result": "-0.772 (inactive)"}, {"measurement": "furin cleavage Z-score", "setting": "15 min", "result": "0.724 (inactive)"}, {"measurement": "furin cleavage Z-score", "setting": "30 min", "result": 1.43}]}
{"sequence": "B6", "values": [{"measurement": "furin cleavage Z-score", "setting": "7.5 min", "result": "0.169 (inactive)"}, {"measurement": "furin cleavage Z-score", "setting": "15 min", "result": "0.317 (inactive)"}, {"measurement": "furin cleavage Z-score", "setting": "30 min", "result": "0.297 (inactive)"}]}
{"sequence": "B7", "values": [{"measurement": "furin cleavage Z-score", "setting": "7.5 min", "result": "-1.35 (inactive)"}, {"measurement": "furin cleavage Z-score", "setting": "15 min", "result": "-0.249 (inactive)"}, {"measurement": "furin cleavage Z-score", "setting": "30 min", "result": "-0.555 (inactive)"}]}
{"sequence": "B8", "values": [{"measurement": "furin cleavage Z-score", "setting": "7.5 min", "result": "12.7 (active)"}, {"measurement": "furin cleavage Z-score", "setting": "15 min", "result": "12.4 (active)"}, {"measurement": "furin cleavage Z-score", "setting": "30 min", "result": "9.91 (active)"}]}
{"sequence": "B9", "values": [{"measurement": "furin cleavage Z-score", "setting": "7.5 min", "result": "-1.13 (inactive)"}, {"measurement": "furin cleavage Z-score", "setting": "15 min", "result": "-0.299 (inactive)"}, {"measurement": "furin cleavage Z-score", "setting": "30 min", "result": "-2.04 (inactive)"}]}
{"sequence": "B10", "values": [{"measurement": "furin cleavage Z-score", "setting": "7.5 min", "result": "12.4 (active)"}, {"measurement": "furin cleavage Z-score", "setting": "15 min", "result": "11.8 (active)"}, {"measurement": "furin cleavage Z-score", "setting": "30 min", "result": "10.6 (active)"}]}
{"sequence": "B11", "values": [{"measurement": "furin cleavage Z-score", "setting": "7.5 min", "result": "10.9 (active)"}, {"measurement": "furin cleavage Z-score", "setting": "15 min", "result": "11.9 (active)"}, {"measurement": "furin cleavage Z-score", "setting": "30 min", "result": "7.3 (active)"}]}
{"sequence": "B12", "values": [{"measurement": "furin cleavage Z-score", "setting": "7.5 min", "result": "-0.0698 (inactive)"}, {"measurement": "furin cleavage Z-score", "setting": "15 min", "result": "-0.573 (inactive)"}, {"measurement": "furin cleavage Z-score", "setting": "30 min", "result": 1.23}]}
{"sequence": "B13", "values": [{"measurement": "furin cleavage Z-score", "setting": "7.5 min", "result": "-0.934 (inactive)"}, {"measurement": "furin cleavage Z-score", "setting": "15 min", "result": "-0.299 (inactive)"}, {"measurement": "furin cleavage Z-score", "setting": "30 min", "result": "-0.368 (inactive)"}]}
{"sequence": "B14", "values": [{"measurement": "furin cleavage Z-score", "setting": "7.5 min", "result": "-0.833 (inactive)"}, {"measurement": "furin cleavage Z-score", "setting": "15 min", "result": "-0.0659 (inactive)"}, {"measurement": "furin cleavage Z-score", "setting": "30 min", "result": "0.694 (inactive)"}]}
{"sequence": "B15", "values": [{"measurement": "furin cleavage Z-score", "setting": "7.5 min", "result": "0.357 (inactive)"}, {"measurement": "furin cleavage Z-score", "setting": "15 min", "result": "0.79 (inactive)"}, {"measurement": "furin cleavage Z-score", "setting": "30 min", "result": "-0.758 (inactive)"}]}
{"sequence": "B16", "values": [{"measurement": "furin cleavage Z-score", "setting": "7.5 min", "result": "9.56 (active)"}, {"measurement": "furin cleavage Z-score", "setting": "15 min", "result": "8.72 (active)"}, {"measurement": "furin cleavage Z-score", "setting": "30 min", "result": "8.78 (active)"}]}
{"sequence": "B17", "values": [{"measurement": "furin cleavage Z-score", "setting": "7.5 min", "result": "-0.325 (inactive)"}, {"measurement": "furin cleavage Z-score", "setting": "15 min", "result": "-0.173 (inactive)"}, {"measurement": "furin cleavage Z-score", "setting": "30 min", "result": "-0.877 (inactive)"}]}
{"sequence": "B18", "values": [{"measurement": "furin cleavage Z-score", "setting": "7.5 min", "result": "10.8 (active)"}, {"measurement": "furin cleavage Z-score", "setting": "15 min", "result": "11.7 (active)"}, {"measurement": "furin cleavage Z-score", "setting": "30 min", "result": "9.76 (active)"}]}
{"sequence": "B19", "values": [{"measurement": "furin cleavage Z-score", "setting": "7.5 min", "result": "11.3 (active)"}, {"measurement": "furin cleavage Z-score", "setting": "15 min", "result": "10.7 (active)"}, {"measurement": "furin cleavage Z-score", "setting": "30 min", "result": "8.77 (active)"}]}
{"sequence": "B20", "values": [{"measurement": "furin cleavage Z-score", "setting": "7.5 min", "result": "0.322 (inactive)"}, {"measurement": "furin cleavage Z-score", "setting": "15 min", "result": "0.0646 (inactive)"}, {"measurement": "furin cleavage Z-score", "setting": "30 min", "result": 1.56}]}
{"sequence": "B21", "values": [{"measurement": "furin cleavage Z-score", "setting": "7.5 min", "result": "10.6 (active)"}, {"measurement": "furin cleavage Z-score", "setting": "15 min", "result": "10.5 (active)"}, {"measurement": "furin cleavage Z-score", "setting": "30 min", "result": "7.02 (active)"}]}
{"sequence": "B22", "values": [{"measurement": "furin cleavage Z-score", "setting": "7.5 min", "result": "0.854 (inactive)"}, {"measurement": "furin cleavage Z-score", "setting": "15 min", "result": 2.01}, {"measurement": "furin cleavage Z-score", "setting": "30 min", "result": 1.02}]}
{"sequence": "B23", "values": [{"measurement": "furin cleavage Z-score", "setting": "7.5 min", "result": 1.3}, {"measurement": "furin cleavage Z-score", "setting": "15 min", "result": "0.109 (inactive)"}, {"measurement": "furin cleavage Z-score", "setting": "30 min", "result": "0.263 (inactive)"}]}
{"sequence": "B24", "values": [{"measurement": "furin cleavage Z-score", "setting": "7.5 min", "result": "-1.2 (inactive)"}, {"measurement": "furin cleavage Z-score", "setting": "15 min", "result": "-0.501 (inactive)"}, {"measurement": "furin cleavage Z-score", "setting": "30 min", "result": "0.383 (inactive)"}]}
{"sequence": "B25", "values": [{"measurement": "furin cleavage Z-score", "setting": "7.5 min", "result": "-0.275 (inactive)"}, {"measurement": "furin cleavage Z-score", "setting": "15 min", "result": "-0.752 (inactive)"}, {"measurement": "furin cleavage Z-score", "setting": "30 min", "result": "-0.0808 (inactive)"}]}
{"sequence": "B26", "values": [{"measurement": "furin cleavage Z-score", "setting": "7.5 min", "result": "0.136 (inactive)"}, {"measurement": "furin cleavage Z-score", "setting": "15 min", "result": "0.13 (inactive)"}, {"measurement": "furin cleavage Z-score", "setting": "30 min", "result": "-0.0969 (inactive)"}]}
{"sequence": "B27", "values": [{"measurement": "furin cleavage Z-score", "setting": "7.5 min", "result": "-0.625 (inactive)"}, {"measurement": "furin cleavage Z-score", "setting": "15 min", "result": "-0.0837 (inactive)"}, {"measurement": "furin cleavage Z-score", "setting": "30 min", "result": "-0.768 (inactive)"}]}
{"sequence": "B28", "values": [{"measurement": "furin cleavage Z-score", "setting": "7.5 min", "result": "0.77 (inactive)"}, {"measurement": "furin cleavage Z-score", "setting": "15 min", "result": "0.336 (inactive)"}, {"measurement": "furin cleavage Z-score", "setting": "30 min", "result": "-0.402 (inactive)"}]}
